# From PubChem BioAssay
# HADH2 inh – qHTS Assay for Inhibitors of HADH2 (Hydroxyacyl-Coenzyme A Dehydrogenase, Type II); AID 886, 2007; 73,000 tested, 3.4% active; Potency, µM (highest dose often 57.1 µM), for inactives: top-dose activity change, negative = inhibition, actives largely listed as inhibitors; 3-hydroxyacyl-CoA dehydrogenase type-2 (Homo sapiens), Q99714; recombinant HADH2, NADH fluorescence, beta-hydroxybutyryl-CoA; also: potency is read from the fitted curve at half-maximal effect; % is scaled to controls: 0 for no effect and ±100 for the full control effect; nearly all actives have a fitted effect of over 60% in size
# Target sequence (Q99714 whole entry, looked up, one chain of several): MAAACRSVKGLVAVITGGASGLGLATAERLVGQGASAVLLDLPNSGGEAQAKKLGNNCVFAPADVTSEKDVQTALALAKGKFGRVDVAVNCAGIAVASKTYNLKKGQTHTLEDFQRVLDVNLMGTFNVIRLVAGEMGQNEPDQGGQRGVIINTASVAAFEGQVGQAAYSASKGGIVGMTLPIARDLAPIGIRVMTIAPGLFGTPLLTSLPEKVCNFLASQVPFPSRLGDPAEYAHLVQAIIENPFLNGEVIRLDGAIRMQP
#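 His-tagged recombinant enzyme from E. coli, 20 nM, preincubated 15 min RT with compound; reaction started with 1 mM NAD+ and 90 uM beta-hydroxybutyryl-CoA in 100 mM Tris-HCl pH 9.0. NADH fluorescence (ex 360/em 450) read over 4 min; last-minus-first difference.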
# CRE Fsk mod – Cell signaling CRE-BLA (Fsk stim); 71,000 tested, 2.5% active; Potency, µM (doses to about 38.2 µM), without a hit: top-dose activity change, negative = inhibition, most hits filed as activators; CHO CRE-bla reporter (cAMP response element driving beta-lactamase), forskolin EC10, beta-lactamase ratio; active = well fitted activation curve with a large enough effect in the signal ratio, with a control signal flat, not every such curve was filed as active; inconclusive = small, poorly fitted or top-dose-only effect, or effect the other way, or a change in a side signal; the % refers to the signal ratio; also: potency is read from the fitted curve at half-maximal effect; % of control where 0% means no effect
#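 Reporter-gene assay: CHO cells with beta-lactamase behind cAMP responsive elements, co-treated with compound and EC10 NKH 477 for 3 hours at 37 degrees Celsius. Activity came from the 460/530 nm CCF4 emission ratio.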
# A350 fluor – qHTS Assay for Spectroscopic Profiling in A350 Spectral Region; Compound autofluorescence, 340/450 nm, Alexa 350 dye-equivalents; hits give high values; max dye-equivalent concentration, M; 59,000 tested, 11% active; AID 590, 2007; in the data active = max dye-equivalent concentration above about 10 nM; inconclusive = mostly about 1.1 nM to 9.6 nM
# AID923 – qHTS Assay for Allosteric/Competitive Inhibitors of Caspase-1: Spectroscopic Profiling in AFC Spectral Region; Potency, µM (top dose mostly 57.5 µM), without a hit: at the top dose fluorescence increase, actives largely listed as activators; AID 923, 2007; compound fluorescence, AFC spectral region (405/520 nm); 75,000 tested, 1.1% active; also: potency is read from the fitted curve at half-maximal effect; 0% is about no effect
#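 Baseline compound fluorescence (AFC region, 405 nm ex/520 nm em) taken from the intercept of kinetic reads with 50 nM caspase-1 and 5 uM Ac-WEHD-AFC; normalized to an on-plate AFC standard curve; compounds titrated up to 57 uM.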
# 4MU fluor – qHTS Assay for Spectroscopic Profiling in 4-MU Spectral Region | compound autofluorescence, 340/450 nm, 4-MU equivalents; hits give high values | 59,000 tested, 11% active | max dye-equivalent concentration, M; in the data active = max dye-equivalent concentration above about 10 nM; inconclusive = mostly about 1.1 nM to 9.6 nM
#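 Compounds in 100 mM Tris, pH 8.0, sat 15 min at room temperature before fluorescence was read at 340 nm excitation/450 nm emission; a per-plate six-point 4-MU standard curve converted signals to dye-equivalent concentration at each compound concentration.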
# HSD17B inh – qHTS Assay for Inhibitors of HSD17B4, hydroxysteroid (17-beta) dehydrogenase 4 | AID 893, 2007 | recombinant HSD17B10, NADH fluorescence kinetic | 75,000 tested, 7.6% active | Potency, µM (series often up to 57.1 µM), without a hit: at the highest dose activity change, negative = inhibition, usual class: inhibitors;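 also: the protocol describes HADH2 (HSD17B10) and not the HSD17B4 of the title; potency is read from the fitted curve at half-maximal effect; % is scaled to controls: 0 for no effect and ±100 for the full control effect; nearly all actives have a fitted effect of over 70% in size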
#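 Enzyme plus compound, 15 min room temperature; substrate mix added (NAD+ 1 mM, beta-hydroxybutyryl-CoA 90 uM final); plates read kinetically for NADH fluorescence. HADH2 was His-tagged, E. coli-derived, 20 nM.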
# * hit, by the source's call; i = inactive; ? = inconclusive; . = no result given; [ ] = dose if it differs, or a comment. The list is not random: actives were taken first. Their share in the collection is about 14%. Unless noted, calls follow the shape of the dose curve; as a rule, active = well fitted curve in the direction sought with a large enough effect; inconclusive = small, poorly fitted or top-dose-only effect, or another doubt; inactive = no such curve, though single readings can be large; an effect the other way counts as inactive or inconclusive.
SMILES,HADH2 inh,CRE Fsk mod,A350 fluor,AID923,4MU fluor,HSD17B inh
OC[C@@H]1O[C@@H](n2cnc3c(NCc4ccco4)ncnc32)[C@H](O)[C@H]1O,-3%,?,i,.,i,.
O=C(O)CCN1C(=S)CSC1=S,?,-10%[7.6 µM],i,1%[11.5 µM],i,-4%[11.4 µM]
Nc1nc(-c2cc(-c3cccc4ccccc34)nc(N)n2)cc(-c2cccc3ccccc23)n1,4%[11.4 µM],-3%[7.6 µM],i,1%[11.5 µM],i,1%[11.4 µM]
COc1ccc(CCN2CC3=C(C2=O)C(c2ccccc2)NC(=O)N3C)cc1OC (centres undefined),0%,-13%,1.2e-08M*,0%,?,32µM*
N[C@@H](C(=O)O)c1ccc(C(=O)O)cc1,1%,?,.,-1%,.,3%
CCOC(=O)c1ccc(NC(=O)CCC(CC)C(=O)O)cc1 (centres undefined),.,.,i,.,i,.
COc1cc(=O)n(C)c2c(OCC(O)C(C)(C)O)cccc12 (centres undefined),.,.,.,1%,.,-3%
Cc1cccc2sc(NC(=O)C3CCCO3)nc12 (centres undefined),0%,?,1.9e-07M*,1%,1.5e-07M*,-6%
COc1cc(OC)c(C2CC(=O)N3CN(C)CSC3=C2C#N)cc1OC (centres undefined),2.5µM*,22%,.,-1%,.,?
COC(=O)c1ccccc1Nc1cc(C)nc2nc(C)nn12,-3%,13µM*,.,-3%,.,0%
O=CN(Cc1ccco1)C1(C(=O)NC2CCCCC2)CCCCC1,4%,?,1.9e-08M*,0%,1.7e-08M*,11%
COc1ccc2cc3cc(C(=O)NCc4ccccn4)oc3nc2c1,32µM*,?,7.2e-06M*,4%,7.5e-06M*,25µM*
O=C(c1cccc(F)c1)N1CCC2(CC1)CCN(c1ccccn1)CC2,2%,0%,i,1%,i,?
CC(=O)N(C(C)=O)c1ccc2nc(C)[nH]c(=O)c2c1,7%,10%,?,1%,i,39%
CC(=O)c1ccc(S(=O)(=O)N(Cc2cc3cc4c(cc3[nH]c2=O)OCCO4)CC2CCCO2)cc1 (centres undefined),-2%,3%,?,0%,?,5%
CCC(C)NC(=O)C1(C)CCC(=O)N1Cc1ccccc1OC (centres undefined),1%,-9%,i,0%,i,1%
CCOC(=O)c1nn(-c2ccccc2C)c(=O)c(C#N)c1C,-1%,27%,i,1%,i,6%
COc1ccccc1-c1cc(C2CC2)nc(N)c1C#N,?,10µM*,.,-4%,.,32µM*
COc1cccc(NC(=O)Nc2cc(C)ccc2F)c1,12%,-4%,i,-1%,i,2%
Cc1c(CC(C)(C)C(=O)O)n(Cc2ccc(Cl)cc2)c2ccc(F)cc12,-16%,?,i,-3%,i,40µM*
O=C(O)c1ccc(S(=O)(=O)N(Cl)Cl)cc1,-9%,-9%,.,-4%,.,2%
COc1ccc(C(=O)[C@H]2[C@H]3[C@@H](C(=O)[C@@H]4OC[C@H]3O4)[C@H]3C=Cc4ccccc4N32)c(OC)c1,-29%,-21%,i,.,i,.
CO[C@H]1COC(=O)C/C=C\[C@@H](C)COC(=O)[C@H]2CCCN2C(=O)C/C=C\[C@H]1C,4%[11.4 µM],.,.,0%[11.5 µM],.,-1%[11.4 µM]
COc1ccccc1/C=c1\sc2nc(-c3ccco3)nn2c1=O,?,-8%,2.3e-08M*,-2%,1.9e-08M*,25µM*
CCCCN(C)C(=O)CCCCn1c(=O)[nH]c2cc(OCC)c(OCC)cc2c1=O,-22%,?,i,1%,i,25µM*
O=C(Oc1ccccc1)N1CCC2(CC1)CN(c1ncccn1)C2,10%,-7%,i,1%,i,32µM*
